Many of the other results were omitted from the sample, so the strongest signals are more common in it than they were.
What was measured:
Assay in all cases: glycan array binding signal (z-score within array); higher = stronger binding
Conditions in all cases: glycan notation: IUPAC condensed, linker removed; mutation: H84T
Fuc(a1-2)Gal(b1-3)GlcNAc = molecular target: Fuc(a1-2)Gal(b1-3)GlcNAc
Summary of the method: (§1)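 The binding signal is a Z-score computed within each array. Data were drawn from 3228 arrays in the Consortium for Functional Glycomics database, restricted to those with a known protein sequence. Scores were averaged over arrays of the same protein sequence at different concentrations or buffers, and over linkers, and negative values can be taken as non-binding.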

[1] = molecular target: Fuc(a1-2)Gal(b1-3)GlcNAc(b1-2)Man(a1-3)[Fuc(a1-2)Gal(b1-3)GlcNAc(b1-2)Man(a1-6)]Man(b1-4)GlcNAc(b1-4)[Fuc(a1-6)]GlcNAc
Summary of the method: as §1

[2] = molecular target: Fuc(a1-2)Gal(b1-4)GlcNAc(b1-3)Gal(b1-4)GlcNAc(b1-2)Man(a1-3)[Fuc(a1-2)Gal(b1-4)GlcNAc(b1-3)Gal(b1-4)GlcNAc(b1-2)Man(a1-6)]Man(b1-4)GlcNAc(b1-4)GlcNAc
Summary of the method: as §1

[3] = molecular target: Fuc(a1-2)Gal(b1-4)[Fuc(a1-3)]GlcNAc(b1-3)[Neu5Ac(a2-6)Gal(b1-4)GlcNAc(b1-6)]Gal(b1-4)Glc
Summary of the method: as §1

[4] = molecular target: Fuc(a1-2)[GalNAc(a1-3)]Gal(b1-3)GalNAc(b1-3)Gal(a1-4)Gal(b1-4)Glc
Summary of the method: as §1

Fuc(a1-3)GlcNAc = molecular target: Fuc(a1-3)GlcNAc
Summary of the method: as §1

Fuc(b1-3)GlcNAc = molecular target: Fuc(b1-3)GlcNAc
Summary of the method: as §1

[5] = molecular target: Gal(a1-3)Gal(b1-3)[Fuc(a1-4)]GlcNAc(b1-2)Man(a1-3)[Gal(a1-3)Gal(b1-3)[Fuc(a1-4)]GlcNAc(b1-2)Man(a1-6)]Man(b1-4)GlcNAc(b1-4)GlcNAc
Summary of the method: as §1

[6] = molecular target: Gal(b1-3)GlcNAc(b1-6)GalNAc
Summary of the method: as §1

[7] = molecular target: Gal(b1-3)[Neu5Ac(a2-6)]GalNAc
Summary of the method: as §1

[8] = molecular target: Gal(b1-4)GlcNAc(b1-2)[Gal(b1-4)GlcNAc(b1-6)]Man(a1-6)[GlcNAc(b1-4)][Gal(b1-4)GlcNAc(b1-2)Man(a1-3)]Man(b1-4)GlcNAc(b1-4)GlcNAc
Summary of the method: as §1

[9] = molecular target: Gal(b1-4)GlcNAc(b1-6)Gal(b1-4)GlcNAc
Summary of the method: as §1

[10] = molecular target: Gal3S(b1-4)[Fuc(a1-3)]GlcNAc6S
Summary of the method: as §1

[11] = molecular target: GlcNAc(a1-4)Gal(b1-4)GalNAc
Summary of the method: as §1

[12] = molecular target: GlcNAc(b1-3)Gal(b1-4)GlcNAc(b1-3)Gal(b1-4)GlcNAc(b1-3)Gal(b1-4)GlcNAc(b1-2)Man(a1-3)[GlcNAc(b1-3)Gal(b1-4)GlcNAc(b1-3)Gal(b1-4)GlcNAc(b1-3)Gal(b1-4)GlcNAc(b1-2)Man(a1-6)]Man(b1-4)GlcNAc(b1-4)[Fuc(a1-6)]GlcNAc
Summary of the method: as §1

[13] = molecular target: GlcNAc6S(b1-3)Gal(b1-4)GlcNAc
Summary of the method: as §1

Kdn(a2-3)Gal(b1-4)GlcNAc = molecular target: Kdn(a2-3)Gal(b1-4)GlcNAc
Summary of the method: as §1

[14] = molecular target: Man(a1-2)Man(a1-2)Man(a1-6)[Man(a1-3)]Man
Summary of the method: as §1

[15] = molecular target: Man(a1-2)Man(a1-3)[Man(a1-2)Man(a1-6)]Man
Summary of the method: as §1

[16] = molecular target: Man(a1-2)Man(a1-3)[Man(a1-2)Man(a1-6)]Man(a1-6)[Man(a1-2)Man(a1-2)Man(a1-3)]Man
Summary of the method: as §1

[17] = molecular target: Man(a1-2)Man(a1-3)[Man(a1-2)Man(a1-6)]Man(a1-6)[Man(a1-2)Man(a1-2)Man(a1-3)]Man(b1-4)GlcNAc(b1-4)GlcNAc
Summary of the method: as §1

[18] = molecular target: Man(a1-2)Man(a1-3)[Man(a1-6)]Man(a1-6)[Man(a1-2)Man(a1-3)]Man(b1-4)GlcNAc(b1-4)GlcNAc
Summary of the method: as §1

[19] = molecular target: Man(a1-2)Man(a1-6)[Man(a1-3)]Man(a1-6)[Man(a1-2)Man(a1-2)Man(a1-3)]Man
Summary of the method: as §1

[20] = molecular target: Man(a1-2)Man(a1-6)[Man(a1-3)]Man(a1-6)[Man(a1-2)Man(a1-2)Man(a1-3)]Man(b1-4)GlcNAc(b1-4)GlcNAc
Summary of the method: as §1

Man(a1-3)[Man(a1-6)]Man = molecular target: Man(a1-3)[Man(a1-6)]Man
Summary of the method: as §1

[21] = molecular target: Man(a1-3)[Man(a1-6)]Man(a1-6)[Man(a1-2)Man(a1-3)]Man(b1-4)GlcNAc(b1-4)GlcNAc
Summary of the method: as §1

[22] = molecular target: Man(a1-3)[Man(a1-6)]Man(a1-6)[Man(a1-3)]Man(b1-4)GlcNAc(b1-4)GlcNAc
Summary of the method: as §1

[23] = molecular target: Man(a1-3)[Man(a1-6)]Man(b1-4)GlcNAc(b1-4)GlcNAc
Summary of the method: as §1

[24] = molecular target: Man(a1-3)[Man(a1-6)]Man(b1-4)GlcNAc(b1-4)[Fuc(a1-6)]GlcNAc
Summary of the method: as §1

Neu5Ac(a2-3)Gal = molecular target: Neu5Ac(a2-3)Gal
Summary of the method: as §1

[25] = molecular target: Neu5Ac(a2-3)Gal(b1-4)GlcNAc(b1-2)Man
Summary of the method: as §1

[26] = molecular target: Neu5Ac(a2-3)Gal(b1-4)GlcNAc(b1-2)Man(a1-3)[Neu5Ac(a2-3)Gal(b1-4)GlcNAc(b1-2)Man(a1-6)]Man(b1-4)GlcNAc(b1-4)GlcNAc
Summary of the method: as §1

[27] = molecular target: Neu5Ac(a2-3)Gal(b1-4)GlcNAc(b1-3)Gal(b1-3)GlcNAc
Summary of the method: as §1

[28] = molecular target: Neu5Ac(a2-3)Gal(b1-4)GlcNAc(b1-3)Gal(b1-4)GlcNAc(b1-3)[Neu5Ac(a2-3)Gal(b1-4)GlcNAc(b1-3)Gal(b1-4)GlcNAc(b1-6)]GalNAc
Summary of the method: as §1

[29] = molecular target: Neu5Ac(a2-3)Gal(b1-4)GlcNAc(b1-3)Gal(b1-4)[Fuc(a1-3)]GlcNAc
Summary of the method: as §1

[30] = molecular target: Neu5Ac(a2-3)Gal(b1-4)[Fuc(a1-3)]GlcNAc
Summary of the method: as §1

[31] = molecular target: Neu5Ac(a2-3)Gal(b1-4)[Fuc(a1-3)]GlcNAc(b1-6)[Gal(b1-3)]GalNAc
Summary of the method: as §1

[32] = molecular target: Neu5Ac(a2-6)Gal(b1-4)GlcNAc(b1-2)Man(a1-3)[Man(a1-6)]Man(b1-4)GlcNAc(b1-4)GlcNAc
Summary of the method: as §1

[33] = molecular target: Neu5Ac(a2-6)Gal(b1-4)GlcNAc(b1-2)[Neu5Ac(a2-6)Gal(b1-4)GlcNAc(b1-4)]Man(a1-3)[GlcNAc(b1-4)][Neu5Ac(a2-6)Gal(b1-4)GlcNAc(b1-4)Man(a1-6)]Man(b1-4)GlcNAc(b1-4)GlcNAc
Summary of the method: as §1

[34] = molecular target: Neu5Ac(b2-6)Gal(b1-4)GlcNAc
Summary of the method: as §1

[35] = molecular target: Neu5Gc(a2-8)Neu5Gc(a2-3)Gal(b1-4)GlcNAc
Summary of the method: as §1

B1: Banana lectin (Musa acuminata) (protein)
chain: MNGAIKVGAWGGNGGSAFDMGPAYRIISVKIFSGDVVDGVDVTFTYYGKTETRHYGGSGGTPHEIVLQEGEYLVGMAGEVANYTGAVVLGKLGFSTNKKAYGPFGNTGGTPFSLPIAAGKISGFFGRGGKFLDAIGVYLEPLEHHHHHH
glycan array binding signal (z-score) (Fuc(a1-2)Gal(b1-3)GlcNAc): -0.164
glycan array binding signal (z-score) [1]: -0.026
glycan array binding signal (z-score) [2]: -0.09
glycan array binding signal (z-score) [3]: -0.193
glycan array binding signal (z-score) [4]: -0.165
glycan array binding signal (z-score) (Fuc(a1-3)GlcNAc): -0.218
glycan array binding signal (z-score) (Fuc(b1-3)GlcNAc): -0.189
glycan array binding signal (z-score) [5]: 0.562
glycan array binding signal (z-score) [6]: -0.155
glycan array binding signal (z-score) [7]: -0.154
glycan array binding signal (z-score) [8]: -0.098
glycan array binding signal (z-score) [9]: -0.206
glycan array binding signal (z-score) [10]: -0.177
glycan array binding signal (z-score) [11]: -0.184
glycan array binding signal (z-score) [12]: -0.082
glycan array binding signal (z-score) [13]: -0.199
glycan array binding signal (z-score) (Kdn(a2-3)Gal(b1-4)GlcNAc): -0.189
glycan array binding signal (z-score) [14]: 8.2
glycan array binding signal (z-score) [15]: 2.21
glycan array binding signal (z-score) [16]: 7.07
glycan array binding signal (z-score) [17]: 5.46
glycan array binding signal (z-score) [18]: 4.86
glycan array binding signal (z-score) [19]: 5.72
glycan array binding signal (z-score) [20]: 10.1
glycan array binding signal (z-score) (Man(a1-3)[Man(a1-6)]Man): 6.01
glycan array binding signal (z-score) [21]: 11.3
glycan array binding signal (z-score) [22]: 5.96
glycan array binding signal (z-score) [23]: 4.6
glycan array binding signal (z-score) [24]: 1.98
glycan array binding signal (z-score) (Neu5Ac(a2-3)Gal): -0.212
glycan array binding signal (z-score) [25]: -0.188
glycan array binding signal (z-score) [26]: -0.182
glycan array binding signal (z-score) [27]: -0.175
glycan array binding signal (z-score) [28]: -0.109
glycan array binding signal (z-score) [29]: -0.179
glycan array binding signal (z-score) [30]: -0.19
glycan array binding signal (z-score) [31]: -0.16
glycan array binding signal (z-score) [32]: 0.399
glycan array binding signal (z-score) [33]: -0.177
glycan array binding signal (z-score) [34]: -0.184
glycan array binding signal (z-score) [35]: -0.162
